Screens deposited in PubChem BioAssay by several laboratories.
Compounds with a hit are over-represented: about 2.4% of the library has one in this group of screens.
SENP8 block-1 = blocks the human protease SENP8; Q96LD8; purified SENP8, Z-RLRGG-aminoluciferin cleavage, luminescence; inhibition, % at 10 µM; hit rate 1.2% among 330,000; AID 2540; in the data active = inhibition above about 50%
SENP7 inh = blocks the human protease SENP7; Q9BQF6; recombinant SENP7, Z-RLRGG-aminoluciferin luminescence, 40 min; inhibition, % at 5 µM; hit rate 1.5% among 330,000;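 active = inhibition above about 50% at the single test dose, limit read from the data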;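 also: plate controls were DMSO with enzyme for no effect and no enzyme buffer wells for full effect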
Target sequence (Q9BQF6 706-1050 limits assumed): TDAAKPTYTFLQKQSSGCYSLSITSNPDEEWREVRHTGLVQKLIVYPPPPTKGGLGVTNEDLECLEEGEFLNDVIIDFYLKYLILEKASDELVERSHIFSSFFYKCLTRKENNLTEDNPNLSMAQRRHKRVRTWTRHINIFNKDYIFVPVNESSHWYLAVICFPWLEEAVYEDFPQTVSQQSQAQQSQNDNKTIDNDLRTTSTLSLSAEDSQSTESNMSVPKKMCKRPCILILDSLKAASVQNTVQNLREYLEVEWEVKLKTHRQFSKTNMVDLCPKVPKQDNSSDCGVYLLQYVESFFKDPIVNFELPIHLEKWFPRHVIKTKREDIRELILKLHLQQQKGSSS
Platelet DG rel = platelet dense granule release activity. human platelet-rich plasma, SFLLRN dense granule ATP release, luminescence. inhibition, %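 (compounds screened at 7.5 µM in platelet-rich plasma)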. hit rate 0.22% among 300,000;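 active = mean replicate score, as percent of positive control, at or above 50; inconclusive = mean below 50 but at least one replicate at or above 50; inactive = mean and every replicate below 50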
SENP6 inh = blocks the human protease SENP6 | Recombinant SENP6 catalytic domain, aminoluciferin luminescence | inhibition, % at 10 µM | hit rate 1.8% among 330,000 | AID 2599;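 active = inhibition above about 50% at the single tested dose, limit read from the data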;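 also: plate controls were DMSO wells with enzyme for no effect and DMSO wells lacking enzyme for full effect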
SENP8 block-2 = blocks human SENP8 cleavage of Nedd8 substrate; Q96LD8; recombinant SENP8, Nedd8 substrate fluorescence; inhibition, % at 20 µM; hit rate 0.64% among 360,000; AID 602440; in the data active = inhibition mostly above about 40%, no sharp cut-off; inactive = mostly below about 27%
SENP8 confirm = confirmation of human SENP8 protease inhibitors; shares compounds with SENP7 inh; Recombinant SENP8, Z-RLRGG-aminoluciferin luminescence, 60 min; inhibition, % at 12.5 µM; hit rate 40% among 6,200;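 active = mean inhibition across replicates above about 50%, limit read from the data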
SENP6 conf = confirmation of human SENP6 protease inhibitors | shares compounds with SENP7 inh | recombinant SENP6, Z-RLRGG-aminoluciferin luminescence | inhibition, % at 12.5 µM | hit rate 58% among 6,200 | AID 488915
SENP7 confirm = confirmation of human SENP7 protease inhibitors. shares compounds with SENP7 inh. recombinant SENP7, Z-RLRGG-aminoluciferin luminescence, 40 min. inhibition, % at 12.5 µM. hit rate 69% among 6,200
Casp3 select = selectivity test for SENP inhibitors: human caspase-3 inhibition | shares compounds with SENP7 inh | purified caspase-3, Z-DEVD-aminoluciferin luminescence, 60 min | inhibition, % at 12.5 µM | hit rate 60% among 6,200;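 active = mean inhibition above about 50%, limit read from the data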;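 also: plate controls were enzyme with DMSO for no effect and wells without caspase-3 for full effect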
SENP luc ctr = counter-screen for SENP inhibitors: luminescence interference. inhibition, % at 12.5 µM. shares compounds with SENP7 inh. Pre-incubated SENP8/Z-RLRGG-aminoluciferin, luciferase luminescence interference. hit rate 39% among 6,200. AID 488919;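 active = mean inhibition above about 50% when retested at one dose, limit read from the data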;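 also: plate controls were DMSO wells with completed reaction for no effect and substrate without enzyme for full effect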
* marks the source's active call; other numbers are inactive results; ? = inconclusive; . = no result shown.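 The calls were made as follows, unless noted: active = mean inhibition above about 50% in the one-dose retest (limit read from the data); inactive = the rest.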

SMILES | SENP8 block-1 | SENP7 inh | Platelet DG rel | SENP6 inh | SENP8 block-2 | SENP8 confirm | SENP6 conf | SENP7 confirm | Casp3 select | SENP luc ctr
O=C(c1ccc(Cl)cc1)c1ccc(CN2C(=O)c3ccccc3C2=O)o1 | -5.6 | 2.6 | 9.4 | -4.1 | 23.9 | . | . | . | . | .
COC(=O)c1ccc(C(NC(=O)c2cccnc2)NC(=O)c2cccnc2)cc1 | -2.5 | 5.3 | -0.9 | -7.3 | 21.4 | . | . | . | . | .
Cc1ccc(S(=O)(=O)NC(C)C(=O)OCC(=O)N(C)c2ccccc2)cc1 (configuration not stated) | -4.1 | 1.6 | . | -8.2 | 11.8 | . | . | . | . | .
CCCC(=O)NC1=C(Cl)C(=O)c2ccccc2C1=O | . | . | . | . | 35.4 | . | . | . | . | .
Cn1cccc1C(=O)OCc1cc(Cl)cc2c1OCOC2 | 45.1 | 50.7* | -0.2 | 75.1* | 10.0 | 70.2* | 72.1* | 90.0* | 47.0 | 64.6*
COc1ccc(CNC(=O)CCC2N=C3c4ccccc4N=C(SCC(=O)NCC4CCCO4)N3C2=O)cc1 (configuration not stated) | 6.2 | 3.7 | -1.7 | -0.1 | -188.0 | . | . | . | . | .
Cn1c(CNC(=O)c2ccc(Cl)cc2)nnc1SCC(=O)N1CCOCC1 | 2.4 | 6.3 | -3.0 | -16.5 | 4.8 | . | . | . | . | .
O=C(Nc1ccccn1)c1ccc(Cl)s1 | 25.9 | 66.1* | 6.0 | 60.3* | 5.5 | 30.2 | 38.0 | 77.5* | 74.3* | 55.5*
N/C(=N\OC(=O)c1ccc2c(c1)OCO2)c1ccc(Cl)cc1 | 76.1* | -5.6 | -4.6 | 87.0* | 0.0 | 23.3 | 67.6* | 94.4* | 86.2* | 17.8
Cc1cccc(C(=O)n2c(=S)nc3ccccn32)c1 | 46.3 | 90.4* | 24.0 | 90.8* | 2.6 | 77.4* | 81.7* | 91.7* | 68.9* | 56.2*
CCC(=O)Nc1ccc(NC(=O)c2ccc3c(c2)OCO3)cc1 | 3.6 | 15.5 | -0.4 | 29.7 | 18.1 | . | . | . | . | .
COc1cc2c(cc1OC)CN(C1CCC(C(C)(C)C)CC1)CC2 (configuration not stated) | . | . | . | . | -70.5 | . | . | . | . | .
CCc1ccc2oc(-c3cc(N)ccc3O)nc2c1 | 93.6* | 92.3* | 25.7 | 97.4* | -138.0 | 67.9* | 94.4* | 98.8* | 85.7* | 15.6
CCOC(=O)N1CCN(C(=O)C[C@@H]2C[C@@]3(C(=O)OC)CCCCC=C3N(CCc3ccc(OC)c(OC)c3)C2=O)CC1 | . | . | . | . | 20.5 | . | . | . | . | .
CC(C)(C)c1ccc(/C=C/C(=O)Nc2nncs2)cc1 | 28.2 | 79.4* | 26.9 | 46.8 | 4.4 | 24.8 | 25.2 | 5.1 | 18.2 | 13.3
CCOc1cc(CNc2ccc3cn[nH]c3c2)ccc1OC | 53.1* | 58.6* | 8.6 | 67.9* | -213.4 | 10.3 | 41.1 | 5.3 | -0.4 | -4.5
COc1ccc(Cl)cc1NC(=O)COC(=O)C1CC(=O)N(Cc2ccccc2)C1 (configuration not stated) | 0.8 | -2.1 | . | -30.4 | 1.5 | . | . | . | . | .
O=C(NC(=S)Nc1cccc(CO)c1)c1ccc(-c2ccccc2)cc1 | 26.8 | 9.6 | 3.8 | 55.8* | 6.0 | 5.5 | -2.4 | 14.6 | 3.8 | -1.0
CN1N=C(C(=O)Nc2ccc3c(c2)CCC3)CCC1=O | 3.1 | 10.0 | -52.0 | 12.0 | 7.0 | . | . | . | . | .
O=C(Nc1ccc(-c2cn3ccccc3n2)cc1)c1cccs1 | 39.4 | 52.2* | -1.3 | 48.6 | -29.9 | . | . | . | . | .
Cc1ccc(N=C/C(C(=O)C(F)(F)F)=C(\O)c2cccs2)cc1 | 20.0 | 96.2* | 6.0 | 26.7 | -50.0 | 10.4 | 6.5 | 0.0 | 28.6 | 55.5*
Cn1c(/C(C#N)=C/c2ccc(O)cc2)nc2ccccc21 | 23.1 | 11.7 | 7.9 | 52.8* | -410.8 | 50.4* | 40.9 | 65.1* | . | 16.2
COc1ccc(-c2cc3ccc(OC)cc3cn2)cc1 | 46.4 | 84.5* | . | 68.2* | -474.4 | 4.7 | 17.4 | 58.7* | 40.6 | -3.8
